NIH3T3 tox: Cytotoxic Profiling in NIH 3T3 Cell Line of Diverse Libraries Using Quantitative High-Throughput Screening. NIH 3T3 viability, CellTiter-Glo ATP luminescence, 48-72 h. Potency, µM (titrated, usually from 96.7 µM), without a hit: at the highest dose activity change, negative = cytotoxicity, usual class: inhibitors. hit rate 4.3% among 94,000. AID 1345082, 2018; active means well fitted curve in the direction sought with a large enough effect; inconclusive means small, poorly fitted or top-dose-only effect, or another doubt; inactive means no such curve, though single readings can be large; an effect the other way counts as inactive or inconclusive; further: on the % scale 0 is the no-effect control and ±100 the full control effect; nearly all actives have a fitted effect of over 55% in size
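Mouse fibroblast NIH 3T3 cells, 400 per well, received compound via pintool and were incubated for 48 or 72 hr prior to CellTiter-Glo ATP luminescence measurement.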
NPR1 antag: Natriuretic polypeptide receptor (hNpr1) antagonism - Primary qHTS. HEK293 hNpr1 GloSensor cGMP, ANP-stimulated luminescence. Potency, µM (top dose mostly 46.3 µM), inactives show at the highest dose activity change, negative = inhibition, usual class: inhibitors. hit rate 1.6% among 76,000. Atrial natriuretic peptide receptor 1 (Homo sapiens), P16066. AID 1347048, 2019; further: on the % scale 0 is the no-effect control and ±100 the full control effect; nearly all actives have a fitted effect of over 60% in size
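Compound pre-incubated 30 min at room temperature on GloSensor-loaded HEK293 cells stably carrying hNpr1 and the pGS-40F cGMP biosensor. Stimulation uses hNppA at 0.1 nM final; luminescence is taken at baseline and 20 min post-agonist.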
HEK293 tox: Cytotoxic Profiling in HEK 293 Cell Line of Diverse Libraries Using Quantitative High-Throughput Screening; HEK 293 viability, ATP luminescence (CellTiter-Glo), 48-72 h; Potency, µM (titrated, usually from 115 µM), for the others: at the highest dose activity change, negative = cytotoxicity, hits mostly inhibitors; hit rate 6.6% among 94,000; AID 1345083, 2018; active means well fitted curve in the direction sought with a large enough effect; inconclusive means small, poorly fitted or top-dose-only effect, or another doubt; inactive means no such curve, though single readings can be large; an effect the other way counts as inactive or inconclusive; further: on the % scale 0 is the no-effect control and ±100 the full control effect; nearly all actives have a fitted effect of over 60% in size
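HEK 293 cells at 250 cells/well were exposed to compounds by pintool transfer for 48 or 72 hr at 37 degree Celsius, 5% CO2. Viability was read as ATP-coupled luminescence with CellTiter-Glo after 10 min at room temperature.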
FLuc inh: Firefly luciferase inhibition profiling of diverse chemical library using quantitative high-throughput screening | purified P. pyralis luciferase, luminescence, biochemical | Potency, µM (series often up to 115 µM), most hits filed as inhibitors | hit rate 2.5% among 76,000 | AID 1347043, 2019; active means well fitted curve in the direction sought with a large enough effect; inconclusive means small, poorly fitted or top-dose-only effect, or another doubt; inactive means no such curve, though single readings can be large; an effect the other way counts as inactive or inconclusive; further: on the % scale 0 is the no-effect control and ±100 the full control effect; nearly all actives have a fitted effect of over 65% in size
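FLuc 10nM, D-luciferin 10uM, ATP 10uM, Mg acetate 10mM, Tris acetate pH 7.5, Tween/BSA; cpd qHTS; enzyme added last; CCD luminescence.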
Npr1 antag conf: Natriuretic polypeptide receptor (hNpr1) antagonism - Confirmation. shares compounds with NPR1 antag. AID 1347044, 2019. hit rate 76% among 1,400. Potency, µM (top dose mostly 57.6 µM), for inactives: top-dose activity change, negative = inhibition, actives largely listed as inhibitors. HEK293 hNpr1 cGMP GloSensor luminescence, ANP-stimulated; further: nearly all actives have a fitted effect of over 70% in size
Npr2 selectivity: Natriuretic polypeptide receptor (hNpr2) antagonism - Subtype selectivity assay | shares compounds with NPR1 antag | HEK293 hNpr2 GloSensor cGMP luminescence, CNP-stimulated | Potency, µM (series often up to 57.6 µM), for the others: at the top dose activity change, negative = inhibition, hits mostly inhibitors | hit rate 67% among 1,400 | AID 1347046, 2019; further: nearly all actives have a fitted effect of over 70% in size
Target sequence (P20594 whole entry, looked up): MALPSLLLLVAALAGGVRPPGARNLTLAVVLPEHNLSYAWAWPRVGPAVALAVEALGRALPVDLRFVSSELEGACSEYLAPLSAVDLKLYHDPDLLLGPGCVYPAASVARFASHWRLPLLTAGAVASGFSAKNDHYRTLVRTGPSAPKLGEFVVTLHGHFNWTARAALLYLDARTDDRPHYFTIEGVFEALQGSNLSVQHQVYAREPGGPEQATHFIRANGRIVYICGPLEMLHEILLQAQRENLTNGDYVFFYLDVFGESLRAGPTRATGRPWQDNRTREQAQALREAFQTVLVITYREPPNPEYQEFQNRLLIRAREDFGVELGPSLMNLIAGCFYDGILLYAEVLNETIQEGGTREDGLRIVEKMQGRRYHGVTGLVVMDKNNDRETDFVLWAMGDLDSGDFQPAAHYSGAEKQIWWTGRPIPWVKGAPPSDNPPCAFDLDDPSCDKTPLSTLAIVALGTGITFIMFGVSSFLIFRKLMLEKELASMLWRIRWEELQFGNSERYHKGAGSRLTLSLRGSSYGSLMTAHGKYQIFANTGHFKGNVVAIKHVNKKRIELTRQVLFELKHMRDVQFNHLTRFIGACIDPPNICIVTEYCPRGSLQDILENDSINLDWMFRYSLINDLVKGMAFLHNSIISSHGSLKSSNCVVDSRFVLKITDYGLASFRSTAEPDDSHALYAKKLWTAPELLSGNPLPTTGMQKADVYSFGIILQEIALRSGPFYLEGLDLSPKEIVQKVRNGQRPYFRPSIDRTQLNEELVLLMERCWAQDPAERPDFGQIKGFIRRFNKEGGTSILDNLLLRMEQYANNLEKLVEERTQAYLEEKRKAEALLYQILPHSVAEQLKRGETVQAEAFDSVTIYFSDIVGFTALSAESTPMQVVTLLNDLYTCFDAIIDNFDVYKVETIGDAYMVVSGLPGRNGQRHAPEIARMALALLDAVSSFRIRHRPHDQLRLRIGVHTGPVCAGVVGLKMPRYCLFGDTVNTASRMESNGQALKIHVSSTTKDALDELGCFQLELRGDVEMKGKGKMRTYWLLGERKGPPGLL
FLuc inh counter: Natriuretic polypeptide receptor (hNpr1) antagonism - Confirmation firefly luciferase (FLuc) inhibition counterscreen; shares compounds with NPR1 antag; Potency, µM (series often up to 57.6 µM), inactives show at the top dose activity change, negative = inhibition, most hits filed as inhibitors; purified FLuc enzyme, luminescence, Km substrate; hit rate 0.7% among 1,400; active means well fitted curve in the direction sought with a large enough effect; inconclusive means small, poorly fitted or top-dose-only effect, or another doubt; inactive means no such curve, though single readings can be large; an effect the other way counts as inactive or inconclusive; further: 0% is about no effect
GloSensor cGMP: Natriuretic polypeptide receptor (hNpr1) antagonism - Counterscreen GloSensor control cell line; shares compounds with NPR1 antag; HEK293 GloSensor cGMP, SNP-stimulated, luminescence; Potency, µM (series often up to 57.6 µM), without a hit: at the top dose activity change, negative = inhibition, actives largely listed as inhibitors; hit rate 69% among 1,400; further: on the % scale 0 is the no-effect control and ±100 the full control effect; nearly all actives have a fitted effect of over 70% in size
* = called active by the depositor; i = inactive; ? = inconclusive; · = not tested or not shown; ! = not confirmed by another sample; [ ] = remark or other dose. Compounds with a hit are over-represented: about 11% of the library has one in this group of screens. Unless noted, the call rests on the fitted dose curve. Potency means the concentration at half of the fitted maximal effect.

SMILES	NIH3T3 tox	NPR1 antag	HEK293 tox	FLuc inh	Npr1 antag conf	Npr2 selectivity	FLuc inh counter	GloSensor cGMP
COc1ccc(-c2noc(CC3CCN(C(=O)C4CCN(C(=O)c5ccccc5)CC4)CC3)n2)cc1	?	8.91µM*	?	i	19.3µM*	17.2µM*	0.2%	12.2µM*
Cn1ncc2c(C(=O)NCc3cccs3)cc(-c3ccccc3F)nc21	-22.6%	·	?	·	·	·	·	·
COc1ccccc1-c1cc(C(=O)N2CCOCC2)nn2cccc12	-6.9%	·	-11.8%	·	·	·	·	·
COc1ccc(C(=O)NC2CCN(c3cc(-c4ccc(F)cc4)[nH]n3)CC2)c(C)c1	?	0.0%	?	i	?	?	2.0%	-20.1%
Cc1c(CN(C)c2cc(C3CC(O)C3)nc(N)n2)[nH]c2ccccc12 (stereo not given)	?	0.631µM*	-92.7%	i	0.432µM*	0.863µM*	1.5%	0.432µM*
O=C(c1cccc(Cl)c1)N1CCN(C(=O)c2nnn3c2COC(c2ccc(F)cc2)C3)CC1 (stereo not given)	?	12.6µM*	?	i	24.3µM*	24.3µM*	0.4%	24.3µM*
COc1ccc(Nc2cc3c(cn2)CN(C)CCN3)cc1OC	?	-1.3%[70.6 µM]	-29.8%[172 µM]	i	·	·	·	·
COc1ccc(-n2nc(C)c([C@@H]3C=C[C@@H](NS(=O)(=O)c4cccs4)C3)c2C)cc1	?	?	?	i	?	?	-4.1%[86.2 µM]	35.3µM*
CCc1cc(=O)n(CC(=O)Nc2ccc3c(c2)OCCO3)c(-c2cccc(F)c2)n1	?	?	?	i	?	-27.4%	0.7%	?
CC(=O)NC1(C)CCCN(c2ccc(Oc3ccccc3)cc2)C1 (stereo not given)	?	17.8µM*	?	i	19.8µM*	19.8µM*	?	15.7µM*
CCOC(=O)C[C@@H]1C[C@@H](C(C)C)[C@H](CNS(=O)(=O)c2ccc(NC(C)=O)cc2)C=C1C	?	-4.9%	?	i	·	·	·	·
Cc1nc(-c2c3n(c(=O)n(CC(=O)Nc4ccc(Cl)cc4)c2=O)CCCCC3)no1	-11.6%	-2.2%	5.0%	i	·	·	·	·
COc1ccc(C(=O)N2CCN(c3cc(-c4ccc(Cl)cc4)[nH]n3)CC2)cc1	7.08µM*	8.91µM*	35.5µM*	i	15.3µM*	17.2µM*	-0.5%	10.9µM*
Cc1ccccc1CN1Cc2nc(NCc3cccc(F)c3)ccc2OCC1=O	79.4µM*	?	?	i	39.6µM*	35.3µM*	0.0%[86.2 µM]	39.6µM*
O=C(CCC1CCN(C(=O)c2ccoc2)CC1)N1CCC(Cc2ccccc2)CC1	?	-22.1%	?	i	?	-27.3%	-16.3%	?
COc1ccc(CCC(=O)N2CCCC(n3cc(-c4nc(-c5ccccc5)no4)nn3)C2)cc1 (stereo not given)	?	12.6µM*	?	?	24.3µM*	24.3µM*	12.2µM*	24.3µM*
Cc1cc(Cn2cc3c4c(cccc42)[C@H](CC(C)C)N[C@H](C(=O)N2CCN(C)CC2)C3)no1	?	1.6%	?	i	·	·	·	·
O=C(c1ccc2c(c1)OCO2)N1CCCN(c2cc(-c3ccc(Br)cc3)[nH]n2)CC1	?	17.8µM*	?	i	24.3µM*	24.3µM*	2.4%	30.6µM*
Clc1cccc(CN2CC[C@H](c3nc4ccccc4[nH]3)C2)c1	?	25.1µM*	20µM*	i	39.6µM*	?	-1.8%[86.2 µM]	?
Cc1ccc(OCC(=O)N2CCC(Cc3nc(-c4ccccc4)no3)CC2)cc1	?	12.6µM*	39.8µM*	i	15.3µM*	15.3µM*	26.1%	12.2µM*
O=C(c1ccc2nc[nH]c2c1)N1CCC(CO)(CCCc2ccccc2)CC1	-22.8%	11.2µM*	25.1µM*	i	24.3µM*	24.3µM*	6.2%	21.7µM*
COCC1CN(C2CCC2)CC12CCN(C(=O)NCCc1ccccc1)CC2 (stereo not given)	?	-23.3%	?	i	-13.3%	-15.4%	3.7%	-11.4%
Cc1ccc(Cl)cc1NC(=O)c1cnc(-c2ccccc2)nc1-c1ccncc1	?	?	-31.1%	i	?	?	39.1%	-23.8%
Cc1cccc(C(=O)N2CC(CNC(=O)N3CCCC3)C3(CCOCC3)C2)c1 (stereo not given)	i	·	1.2%	·	·	·	·	·
c1cncc(-c2nc3c(c(NCc4ccccc4-n4ccnc4)n2)CNC3)c1	-5.2%	4.5%	-15.6%	i	·	·	·	·
SMILES	NIH3T3 tox	NPR1 antag	HEK293 tox	FLuc inh	Npr1 antag conf	Npr2 selectivity	FLuc inh counter	GloSensor cGMP
CCCc1cc(C(=O)N(C)CCOc2ccccc2CC)n(C)n1	39.8µM*	7.08µM*	?	i	7.69µM*	10.9µM*	0.0%	7.69µM*
O=C(NCc1ccccc1)c1ccccc1OC1CN(Cc2ccsc2)C1	28.2µM*	-27.7%	?	i	?	-28.6%	3.8%	-2.6%
COc1ccc(C(=O)N2CCCN(c3cc(-c4ccc(Cl)cc4)[nH]n3)CC2)c(C)c1	?	3.55µM*	50.1µM*	i	9.68µM*	10.9µM*	0.2%	9.68µM*
O=C(c1ccc(F)c(Cl)c1)N1CCC(n2cc(-c3nc(-c4ccccc4)no3)nn2)CC1	?	12.6µM*	?	i	24.3µM*	21.7µM*	-19.8%	21.7µM*
Cc1nn(C)cc1C(C)NC(=O)CN1CCCc2nc(-c3ccccc3)ncc2C1=O (stereo not given)	-25.2%	?	?	i	?	-28.6%	3.5%	-19.7%
O=C(c1ccc(F)cc1)N1CCC2(CC1)CC(N(Cc1ccc(F)cc1)C1CC1)CCO2 (stereo not given)	?	?	?	i	?	?	5.4%	?
COc1ccc(Cn2c(=O)c(C(=O)N3CCN(C(=O)c4ccccc4C)CC3)nc3cccnc32)cc1	-18.9%	·	-1.2%	·	·	·	·	·
